We go through 17 molecules from PubChem BioAssay (NCATS).

Results filed as inconclusive are left out. A call without a number means that no potency is given here. Calls of active or inactive are those of the source. The call rests on the fitted dose curve; in most records, active means well fitted curve in the direction sought with a large enough effect; inconclusive means small, poorly fitted or top-dose-only effect, or another doubt; inactive means no such curve, though single readings can be large; an effect the other way counts as inactive or inconclusive.

A short description of experiment [1]: qHTS to identify inhibitors of the type 1 interferon - major histocompatibility complex class I in skeletal muscle: primary screen against the NCATS Pharmaceutical Collection (AID 1347407).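 Further: luminescence of HiBiT knocked into endogenous HLA-B as interferon-induced MHC class I level.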 Summed up:
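A qHTS format is used: 8-point, 1:5 compound series with 46 uM top final concentration, applied alongside 4 ng/ml IFN-beta to HLA-B*08:01-HiBiT knock-in myoblasts. Luminescence is measured after 24 h treatment.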
On the technique in general: Quantitative high-throughput screening tests each substance at several concentrations.

The nature of experiment [2]: Primary qHTS for inhibitors of La Crosse Virus (LACV) - induced cell death in SH-SY5Y cells (AID 1508616).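 Further: top concentration of the series differs between compounds; higher means more rescue of cells from virus-induced death.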 Summed up:
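Luminescent ATP readout (ATPLite 1step, 5 min room temperature) measured rescue from LACV-induced death after 6 days of infection at 0.01 MOI; normalized to infected DMSO wells and uninfected DMSO wells.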

The target in experiment [3] is Protein phosphatase 1D (Homo sapiens) (UniProt O15297). Nature of the experiment: Rhodamine-PBP qHTS Assay for Modulators of WT P53-Induced Phosphatase 1 (WIP1) (AID 1347425). Summed up:
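Steps: enzyme with Rh-PBP sensor and compounds, room-temperature incubation of 1 hr, baseline read, addition of VEPPL-pS-QETFS (10 uM final), kinetic fluorescence reads at 525/598 nm. Activity equals final minus baseline signal.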

A short description of experiment [4]: qHTS for inhibitors of adenylyl cyclases using a fission yeast platform: a pilot screen against the NCATS LOPAC library (AID 1347410). Summed up: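 Inhibition of GNAS-stimulated AC9 activity in S. pombe was inferred from derepression of a PKA-repressed fbp1-GFP reporter, measured as cytometric fluorescence after 18 h at 30C with compounds at up to 57 µM.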
Experiment [5] in a line: Validation qHTS assay for inhibitors of Activation Induced Cytidine Deaminase (AID): UDG Counterscreen signal (AID 1347427). Summed up:
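Counterscreen read of UDG activity (2 U/mL, 4/3x) in the FRET deamination format with AID (1 uM, 4/3x), DJC20/DJC23 substrates (250 nM, 4x), 4 h at room temperature. NaOH stop, fluorescence at 560 ex/665 em.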

The target of experiment [6] is Single-stranded DNA cytosine deaminase (Homo sapiens) (UniProt Q9GZX7). Nature of the experiment: Validation qHTS assay for inhibitors of Activation Induced Cytidine Deaminase (AID): AID signal (AID 1347429). Summed up:
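AID and UDG were combined and compounds added at final up to 114 uM, then DJC20/DJC23 FRET substrate was added for 4 hr at room temperature. NaOH was then added for 30 min before fluorescence was read at 540/590 nm.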

Experiment [7] addresses Protein phosphatase 1D (Homo sapiens) (UniProt O15297). Nature of the experiment: RapidFire Mass Spectrometry qHTS Assay for Modulators of WT P53-Induced Phosphatase 1 (WIP1) (AID 1347424).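 Further: amount of dephosphorylated VEPPL-S-QETFS peptide product formed by WIP1; series mostly up to about 63 µM.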 Summed up: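 10 nM WIP1 + cpd, 1 h RT; + 2 uM VEPPL-pS-QETFS, 5 min RT; stop 0.5% formic acid; labelled product standard 1 uM; RapidFire MS. Buffer 50 mM Tris pH 7.5, 30 mM MgCl2, 1 mM TCEP.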

Protein phosphatase 1D (Homo sapiens), sequence (O15297 whole entry, looked up): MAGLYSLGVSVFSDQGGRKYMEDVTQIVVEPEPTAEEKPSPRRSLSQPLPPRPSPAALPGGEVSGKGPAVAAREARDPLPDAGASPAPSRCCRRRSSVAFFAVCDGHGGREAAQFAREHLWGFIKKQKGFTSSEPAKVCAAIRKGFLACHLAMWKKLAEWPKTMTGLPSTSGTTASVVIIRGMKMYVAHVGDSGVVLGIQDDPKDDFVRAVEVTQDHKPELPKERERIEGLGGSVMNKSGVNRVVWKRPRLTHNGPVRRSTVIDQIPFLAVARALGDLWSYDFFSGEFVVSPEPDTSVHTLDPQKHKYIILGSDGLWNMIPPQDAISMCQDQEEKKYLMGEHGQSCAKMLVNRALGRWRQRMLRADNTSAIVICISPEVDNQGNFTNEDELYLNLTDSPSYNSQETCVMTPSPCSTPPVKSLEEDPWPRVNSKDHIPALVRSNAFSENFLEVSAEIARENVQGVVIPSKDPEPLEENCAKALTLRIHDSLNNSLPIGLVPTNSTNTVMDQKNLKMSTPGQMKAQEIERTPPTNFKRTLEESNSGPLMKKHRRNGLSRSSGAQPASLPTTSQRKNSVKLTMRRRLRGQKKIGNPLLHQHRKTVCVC
Single-stranded DNA cytosine deaminase (Homo sapiens), sequence (Q9GZX7 whole entry, looked up): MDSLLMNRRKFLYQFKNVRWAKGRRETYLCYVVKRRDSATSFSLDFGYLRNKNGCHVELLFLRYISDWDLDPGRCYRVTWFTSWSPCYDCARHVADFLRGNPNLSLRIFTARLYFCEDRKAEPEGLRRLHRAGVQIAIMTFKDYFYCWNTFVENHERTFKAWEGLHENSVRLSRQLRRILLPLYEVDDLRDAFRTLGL

With `N#CC1(c2ccc(F)cc2)CCC(=O)CC1`, in experiment [1], the Potency result was “inactive”. Moreover, the outcome in experiment [2] was inactive.
On to `COc1cc(C(=O)OC(COCCC(C)C)CN2CCOCC2)cc(OC)c1OC` (stereo not given), for which the Potency entry in experiment [1] is “inactive”. Moreover, in experiment [2], the call was inactive.
Regarding `C[C@H](N)C(=O)N[C@@H](C)C(=O)NC1[C@H]2CN(c3nc4c(cc3F)c(=O)c(C(=O)O)cn4-c3ccc(F)cc3F)C[C@@H]12` (stereo not given in full), in experiment [1], the Potency result was “inactive”. Moreover, the result in experiment [3] and in experiment [2] was inactive.
`OCc1c[nH]c2ccccc12`: the Potency entry in experiment [1] was “inactive”. In experiment [2], the outcome was inactive.
Turning to `Nc1ncnc2n[nH]c(Nc3ccc(F)cc3)c12`, the molecule was called inactive in experiment [4], in experiment [5], in experiment [6] and in experiment [2].
With `CCC(=O)O[C@H]1[C@H](O[C@@H]2[C@@H](C)[C@H](O[C@H]3C[C@@](C)(OC)[C@@H](O)[C@H](C)O3)[C@@H](C)C(=O)O[C@H](CC)[C@@](C)(O)[C@H](O)[C@@H](C)C(=O)[C@H](C)C[C@@]2(C)O)O[C@H](C)C[C@@H]1N(C)C`, in experiment [1], the Potency result is “inactive”. The result in experiment [3] and in experiment [2] was inactive.
Consider `CCOC(=O)C1=C(C)NC(C)=C(C(=O)OCC)C1c1ccccc1/C=C/C(=O)OC(C)(C)C`, for which the Potency entry in experiment [7] was “inactive”. Moreover, the molecule was called inactive in experiment [3].
As for `CC(=O)N(CC(=O)N(C)C)c1ccccc1`, the Potency entry in experiment [1] is “inactive”. Also, the result in experiment [3] and in experiment [2] was inactive.
On to `CN(CC1(C)CCCO1)S(=O)(=O)c1ccc(Cl)c(S(N)(=O)=O)c1` (stereo not given), for which the Potency result in experiment [1] was “inactive”. Also, the call in experiment [3] and in experiment [2] was inactive.
`O=C(COCCOCCOCC(=O)Nc1c(I)cc(I)c(C(=O)O)c1I)Nc1c(I)cc(I)c(C(=O)O)c1I`: the Potency result in experiment [1] is “inactive”. The molecule was classed as inactive in experiment [3] and in experiment [2].
Regarding `CCC(CN)=C(c1ccccc1)c1ccccc1`, the Potency entry in experiment [1] was “inactive”. In experiment [2], the molecule was called inactive.
As for `Cc1cc2nc3ccc(=[N+](C)C)cc-3sc2cc1N`, the Potency entry in experiment [7] is “inactive”.
Consider `CCCCCCCCCCCCCCCC[n+]1ccccc1`, for which the Potency entry in experiment [7] was “inactive”. Moreover, the molecule was called inactive in experiment [3].
For `Cn1cnc2c(NCc3ccccc3)nc(NCCO)nc21`, the call in experiment [4], in experiment [5], in experiment [6] and in experiment [2] was inactive.
With `CCN(CC)CCN`, the Potency result in experiment [1] was “inactive”. Also, the call in experiment [3] and in experiment [2] was inactive.
As to `O=C(CCOCCOCCOCCOCCC(=O)Nc1c(I)cc(I)c(C(=O)O)c1I)Nc1c(I)cc(I)c(C(=O)O)c1I`, the Potency entry in experiment [1] was “inactive”. Moreover, the call in experiment [3] and in experiment [2] was inactive.
As for `COc1cccc2c1[C@@H]1CN(CCCCn3c(=O)[nH]c4c(sc5ncc(-c6ccccc6)nc54)c3=O)C[C@@H]1CO2`, the molecule was called inactive in experiment [4], in experiment [5] and in experiment [6].
